Reference: PubChem BioAssay (NCI)
The panel holds about 83,000 compounds, 20% with a hit somewhere; the sample as a whole holds those more often.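 The test compound was applied at a single concentration to cells in 96-well plates for 48 hours, and percent growth was recorded.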 The source made the active and inactive calls. Rule for the calls: active = growth percent below 10; inactive = the rest.

Tests used:
Assay in all cases: NCI-60 one-dose screen, 48 h (100 = growth as untreated, 0 = no growth, -100 = all killed)
Settings in all cases: 10 µM unless noted
SK-MEL-2 melanoma = system: SK-MEL-2 melanoma
EKVX NSCLC = system: EKVX NSCLC
SN12C renal = system: SN12C renal
UO-31 renal = system: UO-31 renal
TK-10 renal = system: TK-10 renal
ACHN renal = system: ACHN renal
CAKI-1 renal = system: CAKI-1 renal
A498 renal = system: A498 renal
CCRF-CEM leukemia = system: CCRF-CEM leukemia
MOLT-4 leukemia = system: MOLT-4 leukemia

Measured: growth

O=C(O)c1[nH]c(=O)[nH]c(=O)c1[N+](=O)[O-]
inactive: SK-MEL-2 melanoma 158% | EKVX NSCLC 119% | SN12C renal 108% | UO-31 renal 96.3% | TK-10 renal 119% | ACHN renal 102% | CAKI-1 renal 95.2% | A498 renal 118% | CCRF-CEM leukemia 113% | MOLT-4 leukemia 77.4%

C=CCn1c(SCC(=O)Nc2ccc(C(=O)/C=C/c3cc4cc(OC)ccc4nc3Cl)cc2)nnc1-c1ccc(Br)cc1
inactive: SK-MEL-2 melanoma 79.2% | EKVX NSCLC 87.4% | SN12C renal 81.5% | UO-31 renal 65.3% | TK-10 renal 93.5% | ACHN renal 92.1% | CAKI-1 renal 76.1% | A498 renal 89.5% | CCRF-CEM leukemia 58.5% | MOLT-4 leukemia 68.5%

Cc1cc(=O)[nH]c2c(C#N)cnn12
inactive: SK-MEL-2 melanoma 102% | EKVX NSCLC 97% | SN12C renal 97.4% | UO-31 renal 83.8% | TK-10 renal 101% | ACHN renal 98.8% | CAKI-1 renal 93.6% | A498 renal 93.1% | CCRF-CEM leukemia 101% | MOLT-4 leukemia 105%

CCCCCCCCn1ccc2cc(NC(=O)Cn3cc(CN4CCCCC4)nn3)ccc21
inactive: SK-MEL-2 melanoma 35.6% | EKVX NSCLC 85% | SN12C renal 34.5% | TK-10 renal 75.7% | ACHN renal 57.5% | A498 renal 97% | CCRF-CEM leukemia 15.7%
active: UO-31 renal -96.6% | CAKI-1 renal -45% | MOLT-4 leukemia 8.5%

CCOC(=O)CSc1ncnc2c1c(-c1ccccc1)c(-c1ccccc1)n2-c1ccc(C)cc1
inactive: SK-MEL-2 melanoma 82.4% | EKVX NSCLC 43.9% | SN12C renal 64.3% | UO-31 renal 73.4% | TK-10 renal 78.5% | ACHN renal 90.7% | CAKI-1 renal 75.6% | A498 renal 75.2% | CCRF-CEM leukemia 67% | MOLT-4 leukemia 67.4%

O=C(Cn1c2c(c3ccccc31)CCCC2)Nc1ccc(-c2nc3ccccc3s2)cc1
inactive: SK-MEL-2 melanoma 98.6% | EKVX NSCLC 108% | SN12C renal 103% | UO-31 renal 92.6% | TK-10 renal 98.9% | ACHN renal 112% | CAKI-1 renal 100% | A498 renal 94% | CCRF-CEM leukemia 93.2% | MOLT-4 leukemia 98.8%

OCCNCCCOc1ccc2ncnc(Nc3ccc(Oc4cccc(C(F)(F)F)c4)c(Cl)c3)c2c1
active: ACHN renal -45.4% | CAKI-1 renal 9.01% | CCRF-CEM leukemia 6.8% | MOLT-4 leukemia 1.07%
inactive: SK-MEL-2 melanoma 73.5% | EKVX NSCLC 27% | SN12C renal 58.1% | UO-31 renal 26% | TK-10 renal 49% | A498 renal 58.8%

Fc1ccc(-c2nn(-c3ccccc3)cc2-c2nc3ccccc3o2)cc1
inactive: SK-MEL-2 melanoma 125% | EKVX NSCLC 84% | SN12C renal 60.1% | UO-31 renal 60.6% | TK-10 renal 126% | ACHN renal 53.9% | CAKI-1 renal 82.1% | A498 renal 45.4% | CCRF-CEM leukemia 66.4% | MOLT-4 leukemia 73.7%

CCC(C)N(c1ccc(Cl)cc1)c1nc(-c2ccc(Br)cc2)cs1 (stereo not given)
inactive: SK-MEL-2 melanoma 105% | EKVX NSCLC 80.2% | SN12C renal 99.2% | UO-31 renal 81.3% | TK-10 renal 131% | ACHN renal 96.4% | CAKI-1 renal 70.9% | A498 renal 94.7% | CCRF-CEM leukemia 81.7% | MOLT-4 leukemia 82.7%

C#CCn1cnc2c(Nc3cccc(NC(=O)C=C)c3)ncnc21
inactive: SK-MEL-2 melanoma 84.1% | EKVX NSCLC 84.8% | SN12C renal 83.4% | UO-31 renal 42.3% | TK-10 renal 93.3% | ACHN renal 69.1% | CAKI-1 renal 82.1% | A498 renal 80.5% | CCRF-CEM leukemia 81.6% | MOLT-4 leukemia 71.2%

Nc1nc2c([nH]1)c1[nH]c3ccccc3c1c1[nH]c3ccccc3c21
active: SK-MEL-2 melanoma -23.5% | CCRF-CEM leukemia -3.64% | MOLT-4 leukemia -12.5%
inactive: EKVX NSCLC 73.5% | SN12C renal 75.6% | UO-31 renal 62.9% | TK-10 renal 91.4% | ACHN renal 59.1% | CAKI-1 renal 83.2% | A498 renal 134%

Brc1c2c(c(Br)c3ccccc13)CCCC2
inactive: SK-MEL-2 melanoma 93.8% | EKVX NSCLC 97.2% | SN12C renal 94.2% | UO-31 renal 95.2% | TK-10 renal 99.2% | ACHN renal 104% | CAKI-1 renal 99.2% | A498 renal 94.6% | CCRF-CEM leukemia 96.5% | MOLT-4 leukemia 95.8%

O=C(CCCCC1CCSS1)Nc1ncnc2n[nH]c(-c3ccc(Oc4ccccc4)cc3)c12 (stereo not given)
inactive: SK-MEL-2 melanoma 43.6% | EKVX NSCLC 80.5% | SN12C renal 106% | UO-31 renal 73.2% | TK-10 renal 109% | ACHN renal 88.3% | CAKI-1 renal 97.1% | A498 renal 123% | CCRF-CEM leukemia 13.7%
active: MOLT-4 leukemia -31.3%

COc1cc(OC)c2sc(-c3ccc(-n4cncc4-c4ccc(OC)c(OC)c4)cc3)nc2c1
active: CAKI-1 renal 8.81%
inactive: SK-MEL-2 melanoma 33.5% | EKVX NSCLC 54.7% | SN12C renal 72.3% | UO-31 renal 25.5% | TK-10 renal 71.9% | ACHN renal 38.7% | A498 renal 56.3% | CCRF-CEM leukemia 53.2% | MOLT-4 leukemia 33.6%

O=C(c1ccc(-c2ccccc2)cc1)c1ccc([N+](=O)[O-])cc1
inactive: SK-MEL-2 melanoma 104% | EKVX NSCLC 98% | SN12C renal 104% | UO-31 renal 97.5% | TK-10 renal 124% | ACHN renal 97.5% | CAKI-1 renal 88.1% | A498 renal 124% | CCRF-CEM leukemia 89% | MOLT-4 leukemia 52.6%

COc1ccccc1Nc1nc2c(s1)C1=CC[C@H]3[C@@H]4CC[C@H]([C@H](C)CCCC(C)C)[C@@]4(C)CC[C@@H]3[C@@]1(C)CC2
inactive: SK-MEL-2 melanoma 115% | EKVX NSCLC 105% | SN12C renal 99.6% | UO-31 renal 73.5% | TK-10 renal 117% | ACHN renal 104% | CAKI-1 renal 90.5% | A498 renal 132% | CCRF-CEM leukemia 109% | MOLT-4 leukemia 104%

CN1CCN(c2ccc(C(=O)Nc3cccc(C#Cc4cccc5[nH]nc(N)c45)c3)cc2C(F)(F)F)CC1
active: SN12C renal 3.37% | UO-31 renal -62% | TK-10 renal -30.2% | ACHN renal -46.2% | CAKI-1 renal -96.2% | A498 renal 5.93% | CCRF-CEM leukemia -25.3% | MOLT-4 leukemia -56.3%
inactive: SK-MEL-2 melanoma 27.7% | EKVX NSCLC 17.1%

CN(CCn1sc(=O)n(Cc2ccccc2)c1=O)Cc1ccc2c(Cl)cc(Cl)c(O)c2n1
active: UO-31 renal -11.7%
inactive: SK-MEL-2 melanoma 66.9% | EKVX NSCLC 35.9% | SN12C renal 34.7% | TK-10 renal 63.7% | ACHN renal 27.8% | CAKI-1 renal 46.4% | A498 renal 68.4% | CCRF-CEM leukemia 27.6% | MOLT-4 leukemia 27.7%

CCOc1ccc(NC(=O)CSc2oc(-c3ccccc3)nc2S(=O)(=O)c2ccc(F)cc2)cc1
inactive: SK-MEL-2 melanoma 81.4% | EKVX NSCLC 82.7% | SN12C renal 89.4% | UO-31 renal 94.5% | TK-10 renal 83% | ACHN renal 73.7% | CAKI-1 renal 82.8% | A498 renal 63.7% | CCRF-CEM leukemia 79.8% | MOLT-4 leukemia 63.9%

O=C1Nc2ccccc2[C@]12CC(c1ccccc1)=NN2
inactive: SK-MEL-2 melanoma 44.9% | EKVX NSCLC 50.7% | SN12C renal 59.5% | UO-31 renal 49.5% | TK-10 renal 79.7% | ACHN renal 54.3% | CAKI-1 renal 38.7% | A498 renal 60% | CCRF-CEM leukemia 37.2% | MOLT-4 leukemia 43.2%

S=C1CCSC(=S)N1CCCN1C(=S)CCSC1=S
inactive: SK-MEL-2 melanoma 96.1% | EKVX NSCLC 101% | SN12C renal 75.6% | UO-31 renal 45.1% | TK-10 renal 66% | ACHN renal 44.4% | CAKI-1 renal 58.9% | A498 renal 102% | CCRF-CEM leukemia 16.7% | MOLT-4 leukemia 30.1%

O=C(CI)NC1Oc2ccccc2-c2oc(=O)c(-c3ccccc3)cc21 (stereo not given)
active: SK-MEL-2 melanoma -16.4% | SN12C renal -71.2% | UO-31 renal -94.7% | TK-10 renal -73.5% | ACHN renal -91.3% | CAKI-1 renal -100% | CCRF-CEM leukemia -23.4% | MOLT-4 leukemia -25.8%
inactive: EKVX NSCLC 70.4% | A498 renal 82.1%

COC1=CC(c2ccc[nH]2)=N/C1=C\c1[nH]c(C)c(C(=O)OCc2ccccc2)c1C
active: SK-MEL-2 melanoma -63.1% | EKVX NSCLC -33.5% | SN12C renal -29.4% | UO-31 renal -87.9% | TK-10 renal -4.94% | ACHN renal -86.1% | CAKI-1 renal -40.7% | A498 renal -37.7% | MOLT-4 leukemia -7.67%
inactive: CCRF-CEM leukemia 13.4%

O=C(NNc1nccc(Nc2ccc(S(=O)(=O)Nc3ccncc3)cc2)n1)c1ccccc1
inactive: SK-MEL-2 melanoma 106% | EKVX NSCLC 104% | SN12C renal 107% | UO-31 renal 93.9% | TK-10 renal 95.3% | ACHN renal 104% | CAKI-1 renal 92.8% | A498 renal 103% | CCRF-CEM leukemia 111% | MOLT-4 leukemia 96.7%

CN1CCN(C(=O)c2ccc(NC(=O)Nc3ccc(-c4nc(N5CCOCC5)c5cccn5n4)cc3)cc2)CC1
active: SK-MEL-2 melanoma -8.25% | EKVX NSCLC -22.8% | SN12C renal 5.33% | UO-31 renal -14.6% | TK-10 renal -23.5% | ACHN renal -6.03% | A498 renal -51.5% | MOLT-4 leukemia 0.147%
inactive: CAKI-1 renal 15.3% | CCRF-CEM leukemia 16.9%

COc1cc(-c2nc(SCCC(C)C)nc(Nc3ccccc3Cl)c2C#N)cc(OC)c1OC
inactive: SK-MEL-2 melanoma 101% | EKVX NSCLC 93.3% | SN12C renal 90% | UO-31 renal 69.7% | TK-10 renal 125% | ACHN renal 97.1% | CAKI-1 renal 78.9% | A498 renal 85.3% | CCRF-CEM leukemia 92.1% | MOLT-4 leukemia 87.4%

Cc1ccc(-c2nn(-c3ccccc3)cc2C=C2C(=O)ON=C2C(C)C)cc1
active: CCRF-CEM leukemia 1.71% | MOLT-4 leukemia -15.6%
inactive: SK-MEL-2 melanoma 84.5% | EKVX NSCLC 102% | SN12C renal 75.9% | UO-31 renal 72% | TK-10 renal 86.9% | ACHN renal 89.3% | CAKI-1 renal 61.3% | A498 renal 84.9%
